Results on 15 molecules are retold here after publication PMC11102866, “Nucleosome-bound NR5A2 structure reveals pioneer factor mechanism by DNA minor groove anchor competition”.

Assay [1] deals with NR5A2 wild type;histone octamer (Homo sapiens;, UniProt O00482;C0HKE1;Q6ZWY9;P84244;P62806 1-541;2-130;2-126;2-136;2-103, |). Nature of the assay: SeEN-seq (EMSA of nucleosome library followed by sequencing); 0.8 uM human NR5A2; 20 mM Tris-HCl pH 7.5, 120 mM NaCl, 1 mM MgCl2, 10 uM ZnCl2, 1 mM DTT, 100 ug/ml BSA, room temperature, 30 min; 0.1 uM nucleosome library; high values mean tight binding. Background: In EMSA bound probe runs differently from free probe, usually more slowly.

Assay [2] has as its target mouse Nr5a2 wild type;histone octamer (Mus musculus;, UniProt P45448;C0HKE1;Q6ZWY9;P84244;P62806 1-560;2-130;2-126;2-136;2-103, |). Nature of the assay: SeEN-seq (EMSA of nucleosome library followed by sequencing); 1.2 uM mouse Nr5a2; 20 mM Tris-HCl pH 7.5, 120 mM NaCl, 1 mM MgCl2, 10 uM ZnCl2, 1 mM DTT, 100 ug/ml BSA, room temperature, 30 min; 0.1 uM nucleosome library; high values mean tight binding.

B1: 78 (nucleosome)
DNA 1: ATCCTGGAGAATCCCGGTGCCGAGGCCGCTCAATTGGTCGTAGACAGCTCTAGCACCGCTTAAACGCACGTACGCGCTGTTCAAGGCCATTTAACCGCCAAGGGGATTACTCCCTAGTCTCCAGGCACGTGTCAGATATATACATCCTGTGAT
DNA 2: ATCACAGGATGTATATATCTGACACGTGCCTGGAGACTAGGGAGTAATCCCCTTGGCGGTTAAATGGCCTTGAACAGCGCGTACGTGCGTTTAAGCGGTGCTAGAGCTGTCTACGACCAATTGAGCGGCCTCGGCACCGGGATTCTCCAGGAT
modifications: reconstituted with mouse histones H2A, H2B, H3.3 and H4
For B1, the binding signal in assay [1] is 1.77 log2 enrichment (bound/unbound, relative to Widom 601); in assay [2] it was 2.13 log2 enrichment (bound/unbound, relative to Widom 601).

B2: 80 (nucleosome)
DNA 1: ATCCTGGAGAATCCCGGTGCCGAGGCCGCTCAATTGGTCGTAGACAGCTCTAGCACCGCTTAAACGCACGTACGCGCTGTCCTCAAGGCCATAACCGCCAAGGGGATTACTCCCTAGTCTCCAGGCACGTGTCAGATATATACATCCTGTGAT
DNA 2: ATCACAGGATGTATATATCTGACACGTGCCTGGAGACTAGGGAGTAATCCCCTTGGCGGTTATGGCCTTGAGGACAGCGCGTACGTGCGTTTAAGCGGTGCTAGAGCTGTCTACGACCAATTGAGCGGCCTCGGCACCGGGATTCTCCAGGAT
modifications: reconstituted with mouse histones H2A, H2B, H3.3 and H4
Regarding B2, the binding signal in assay [1] was 0.765 log2 enrichment (bound/unbound, relative to Widom 601); in assay [2] it was 0.924 log2 enrichment (bound/unbound, relative to Widom 601).

B3: 79 (nucleosome)
DNA 1: ATCCTGGAGAATCCCGGTGCCGAGGCCGCTCAATTGGTCGTAGACAGCTCTAGCACCGCTTAAACGCACGTACGCGCTGTCTCAAGGCCATTAACCGCCAAGGGGATTACTCCCTAGTCTCCAGGCACGTGTCAGATATATACATCCTGTGAT
DNA 2: ATCACAGGATGTATATATCTGACACGTGCCTGGAGACTAGGGAGTAATCCCCTTGGCGGTTAATGGCCTTGAGACAGCGCGTACGTGCGTTTAAGCGGTGCTAGAGCTGTCTACGACCAATTGAGCGGCCTCGGCACCGGGATTCTCCAGGAT
modifications: reconstituted with mouse histones H2A, H2B, H3.3 and H4
B3: the binding signal in assay [1] was 1.33 log2 enrichment (bound/unbound, relative to Widom 601); in assay [2], 1.29 log2 enrichment (bound/unbound, relative to Widom 601).

B4: 83 (nucleosome)
DNA 1: ATCCTGGAGAATCCCGGTGCCGAGGCCGCTCAATTGGTCGTAGACAGCTCTAGCACCGCTTAAACGCACGTACGCGCTGTCCCCCTCAAGGCCACCGCCAAGGGGATTACTCCCTAGTCTCCAGGCACGTGTCAGATATATACATCCTGTGAT
DNA 2: ATCACAGGATGTATATATCTGACACGTGCCTGGAGACTAGGGAGTAATCCCCTTGGCGGTGGCCTTGAGGGGGACAGCGCGTACGTGCGTTTAAGCGGTGCTAGAGCTGTCTACGACCAATTGAGCGGCCTCGGCACCGGGATTCTCCAGGAT
modifications: reconstituted with mouse histones H2A, H2B, H3.3 and H4
For B4, the binding signal in assay [1] is 0.795 log2 enrichment (bound/unbound, relative to Widom 601); in assay [2], 0.693 log2 enrichment (bound/unbound, relative to Widom 601).

B5: 76 (nucleosome)
DNA 1: ATCCTGGAGAATCCCGGTGCCGAGGCCGCTCAATTGGTCGTAGACAGCTCTAGCACCGCTTAAACGCACGTACGCGCTTCAAGGCCAGTTTTAACCGCCAAGGGGATTACTCCCTAGTCTCCAGGCACGTGTCAGATATATACATCCTGTGAT
DNA 2: ATCACAGGATGTATATATCTGACACGTGCCTGGAGACTAGGGAGTAATCCCCTTGGCGGTTAAAACTGGCCTTGAAGCGCGTACGTGCGTTTAAGCGGTGCTAGAGCTGTCTACGACCAATTGAGCGGCCTCGGCACCGGGATTCTCCAGGAT
modifications: reconstituted with mouse histones H2A, H2B, H3.3 and H4
Regarding B5, the binding signal in assay [1] is 1.83 log2 enrichment (bound/unbound, relative to Widom 601); in assay [2], 2.16 log2 enrichment (bound/unbound, relative to Widom 601).

B6: 77 (nucleosome)
DNA 1: ATCCTGGAGAATCCCGGTGCCGAGGCCGCTCAATTGGTCGTAGACAGCTCTAGCACCGCTTAAACGCACGTACGCGCTGTCAAGGCCATTTTAACCGCCAAGGGGATTACTCCCTAGTCTCCAGGCACGTGTCAGATATATACATCCTGTGAT
DNA 2: ATCACAGGATGTATATATCTGACACGTGCCTGGAGACTAGGGAGTAATCCCCTTGGCGGTTAAAATGGCCTTGACAGCGCGTACGTGCGTTTAAGCGGTGCTAGAGCTGTCTACGACCAATTGAGCGGCCTCGGCACCGGGATTCTCCAGGAT
modifications: reconstituted with mouse histones H2A, H2B, H3.3 and H4
B6: the binding signal was 1.48 log2 enrichment (bound/unbound, relative to Widom 601) in assay [1] and 1.71 log2 enrichment (bound/unbound, relative to Widom 601) in assay [2].

B7: 81 (nucleosome)
DNA 1: ATCCTGGAGAATCCCGGTGCCGAGGCCGCTCAATTGGTCGTAGACAGCTCTAGCACCGCTTAAACGCACGTACGCGCTGTCCCTCAAGGCCAAACCGCCAAGGGGATTACTCCCTAGTCTCCAGGCACGTGTCAGATATATACATCCTGTGAT
DNA 2: ATCACAGGATGTATATATCTGACACGTGCCTGGAGACTAGGGAGTAATCCCCTTGGCGGTTTGGCCTTGAGGGACAGCGCGTACGTGCGTTTAAGCGGTGCTAGAGCTGTCTACGACCAATTGAGCGGCCTCGGCACCGGGATTCTCCAGGAT
modifications: reconstituted with mouse histones H2A, H2B, H3.3 and H4
Take B7: the binding signal is 0.772 log2 enrichment (bound/unbound, relative to Widom 601) in assay [1] and 0.954 log2 enrichment (bound/unbound, relative to Widom 601) in assay [2].

B8: 86 (nucleosome)
DNA 1: ATCCTGGAGAATCCCGGTGCCGAGGCCGCTCAATTGGTCGTAGACAGCTCTAGCACCGCTTAAACGCACGTACGCGCTGTCCCCCGCGTCAAGGCCACCAAGGGGATTACTCCCTAGTCTCCAGGCACGTGTCAGATATATACATCCTGTGAT
DNA 2: ATCACAGGATGTATATATCTGACACGTGCCTGGAGACTAGGGAGTAATCCCCTTGGTGGCCTTGACGCGGGGGACAGCGCGTACGTGCGTTTAAGCGGTGCTAGAGCTGTCTACGACCAATTGAGCGGCCTCGGCACCGGGATTCTCCAGGAT
modifications: reconstituted with mouse histones H2A, H2B, H3.3 and H4
As for B8, the binding signal is 0.668 log2 enrichment (bound/unbound, relative to Widom 601) in assay [1] and 0.515 log2 enrichment (bound/unbound, relative to Widom 601) in assay [2].

B9: 87 (nucleosome)
DNA 1: ATCCTGGAGAATCCCGGTGCCGAGGCCGCTCAATTGGTCGTAGACAGCTCTAGCACCGCTTAAACGCACGTACGCGCTGTCCCCCGCGTTCAAGGCCACAAGGGGATTACTCCCTAGTCTCCAGGCACGTGTCAGATATATACATCCTGTGAT
DNA 2: ATCACAGGATGTATATATCTGACACGTGCCTGGAGACTAGGGAGTAATCCCCTTGTGGCCTTGAACGCGGGGGACAGCGCGTACGTGCGTTTAAGCGGTGCTAGAGCTGTCTACGACCAATTGAGCGGCCTCGGCACCGGGATTCTCCAGGAT
modifications: reconstituted with mouse histones H2A, H2B, H3.3 and H4
On to B9, for which the binding signal was 0.601 log2 enrichment (bound/unbound, relative to Widom 601) in assay [1] and 0.435 log2 enrichment (bound/unbound, relative to Widom 601) in assay [2].

B10: 82 (nucleosome)
DNA 1: ATCCTGGAGAATCCCGGTGCCGAGGCCGCTCAATTGGTCGTAGACAGCTCTAGCACCGCTTAAACGCACGTACGCGCTGTCCCCTCAAGGCCAACCGCCAAGGGGATTACTCCCTAGTCTCCAGGCACGTGTCAGATATATACATCCTGTGAT
DNA 2: ATCACAGGATGTATATATCTGACACGTGCCTGGAGACTAGGGAGTAATCCCCTTGGCGGTTGGCCTTGAGGGGACAGCGCGTACGTGCGTTTAAGCGGTGCTAGAGCTGTCTACGACCAATTGAGCGGCCTCGGCACCGGGATTCTCCAGGAT
modifications: reconstituted with mouse histones H2A, H2B, H3.3 and H4
For the molecule B10, the binding signal in assay [1] was 0.634 log2 enrichment (bound/unbound, relative to Widom 601); in assay [2], 0.729 log2 enrichment (bound/unbound, relative to Widom 601).

B11: 84 (nucleosome)
DNA 1: ATCCTGGAGAATCCCGGTGCCGAGGCCGCTCAATTGGTCGTAGACAGCTCTAGCACCGCTTAAACGCACGTACGCGCTGTCCCCCGTCAAGGCCACGCCAAGGGGATTACTCCCTAGTCTCCAGGCACGTGTCAGATATATACATCCTGTGAT
DNA 2: ATCACAGGATGTATATATCTGACACGTGCCTGGAGACTAGGGAGTAATCCCCTTGGCGTGGCCTTGACGGGGGACAGCGCGTACGTGCGTTTAAGCGGTGCTAGAGCTGTCTACGACCAATTGAGCGGCCTCGGCACCGGGATTCTCCAGGAT
modifications: reconstituted with mouse histones H2A, H2B, H3.3 and H4
Regarding B11, the binding signal in assay [1] was 0.634 log2 enrichment (bound/unbound, relative to Widom 601); in assay [2] it was 0.756 log2 enrichment (bound/unbound, relative to Widom 601).

B12: 85 (nucleosome)
DNA 1: ATCCTGGAGAATCCCGGTGCCGAGGCCGCTCAATTGGTCGTAGACAGCTCTAGCACCGCTTAAACGCACGTACGCGCTGTCCCCCGCTCAAGGCCAGCCAAGGGGATTACTCCCTAGTCTCCAGGCACGTGTCAGATATATACATCCTGTGAT
DNA 2: ATCACAGGATGTATATATCTGACACGTGCCTGGAGACTAGGGAGTAATCCCCTTGGCTGGCCTTGAGCGGGGGACAGCGCGTACGTGCGTTTAAGCGGTGCTAGAGCTGTCTACGACCAATTGAGCGGCCTCGGCACCGGGATTCTCCAGGAT
modifications: reconstituted with mouse histones H2A, H2B, H3.3 and H4
Regarding B12, the binding signal was 0.756 log2 enrichment (bound/unbound, relative to Widom 601) in assay [1] and 0.748 log2 enrichment (bound/unbound, relative to Widom 601) in assay [2].

B13: 10 (nucleosome)
DNA 1: ATCCTGGAGAATTCAAGGCCAGAGGCCGCTCAATTGGTCGTAGACAGCTCTAGCACCGCTTAAACGCACGTACGCGCTGTCCCCCGCGTTTTAACCGCCAAGGGGATTACTCCCTAGTCTCCAGGCACGTGTCAGATATATACATCCTGTGAT
DNA 2: ATCACAGGATGTATATATCTGACACGTGCCTGGAGACTAGGGAGTAATCCCCTTGGCGGTTAAAACGCGGGGGACAGCGCGTACGTGCGTTTAAGCGGTGCTAGAGCTGTCTACGACCAATTGAGCGGCCTCTGGCCTTGAATTCTCCAGGAT
modifications: reconstituted with mouse histones H2A, H2B, H3.3 and H4
In the case of B13, the binding signal in assay [1] is 5.16 log2 enrichment (bound/unbound, relative to Widom 601); in assay [2] it was 4.92 log2 enrichment (bound/unbound, relative to Widom 601).

B14: 74 (nucleosome)
DNA 1: ATCCTGGAGAATCCCGGTGCCGAGGCCGCTCAATTGGTCGTAGACAGCTCTAGCACCGCTTAAACGCACGTACGCGTCAAGGCCAGCGTTTTAACCGCCAAGGGGATTACTCCCTAGTCTCCAGGCACGTGTCAGATATATACATCCTGTGAT
DNA 2: ATCACAGGATGTATATATCTGACACGTGCCTGGAGACTAGGGAGTAATCCCCTTGGCGGTTAAAACGCTGGCCTTGACGCGTACGTGCGTTTAAGCGGTGCTAGAGCTGTCTACGACCAATTGAGCGGCCTCGGCACCGGGATTCTCCAGGAT
modifications: reconstituted with mouse histones H2A, H2B, H3.3 and H4
As to B14, the binding signal in assay [1] was 1.21 log2 enrichment (bound/unbound, relative to Widom 601); in assay [2] it was 1.39 log2 enrichment (bound/unbound, relative to Widom 601).

B15: 75 (nucleosome)
DNA 1: ATCCTGGAGAATCCCGGTGCCGAGGCCGCTCAATTGGTCGTAGACAGCTCTAGCACCGCTTAAACGCACGTACGCGCTCAAGGCCACGTTTTAACCGCCAAGGGGATTACTCCCTAGTCTCCAGGCACGTGTCAGATATATACATCCTGTGAT
DNA 2: ATCACAGGATGTATATATCTGACACGTGCCTGGAGACTAGGGAGTAATCCCCTTGGCGGTTAAAACGTGGCCTTGAGCGCGTACGTGCGTTTAAGCGGTGCTAGAGCTGTCTACGACCAATTGAGCGGCCTCGGCACCGGGATTCTCCAGGAT
modifications: reconstituted with mouse histones H2A, H2B, H3.3 and H4
In the case of B15, the binding signal is 1.29 log2 enrichment (bound/unbound, relative to Widom 601) in assay [1] and 1.36 log2 enrichment (bound/unbound, relative to Widom 601) in assay [2].
